TNF necrop inh – inhibitors of TNF-alpha induced necroptosis in Jurkat FADD-/- cells. activation (protection from cell death), % at 10 µM. AID 463075. Jurkat FADD-/- TNF necroptosis rescue, ATP luminescence, 24 h; 0 = TNF only, 100 = no-TNF cells. 0.068% of 220,000 active;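 active means activation, meaning protection from cell death, of at least 50% relative to plate controls; inactive means activation below 50%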;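 further: necroptosis triggered by 40 ng/mL TNF-alpha added together with compound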
zVAD death inh – L929 zVAD cell death inhibition; L929 zVAD necroptosis rescue, ATP luminescence, 24 h; with zVAD 60 µM; viability rescue, % at 10 µM; 0.38% of 220,000 active; AID 1377;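 active means activation, scaled between plate controls, above about 75%, limit read from the data; inactive means activation under that limit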;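 further: 0% = zVAD with DMSO and 100% = DMSO alone without zVAD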
S1P4 agonist – activates the human S1P4 receptor; O95977; S1P4-expressing cell line, agonist reporter assay; activation, % at 4.98 µM; 0.35% of 220,000 active; in the data active means activation above about 11%;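 further: 0% = DMSO vehicle and 100% = reference agonist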
Hsp70 activator – Hsp70 transcriptional activation, primary screen | HeLa Hsp70 promoter luciferase reporter, luminescence; scaled: vehicle 0, proteasome-inhibitor control 100% | activation, % at 10 µM | 0.04% of 200,000 active | AID 1203;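 active means activation above the mean across all tested compounds plus 3 SD, cutoff set per campaign, cut at about 5.5% in these data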;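 further: 100% = MG132 at 30 µM as the positive control and 0% = DMSO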
HSV augment – HSV replication enhancement; AID 1956; 0.005% of 220,000 active; HSV replication augmentation in cells, fold increase; maximum fold increase; in the data active means maximum fold increase above about 1.5; tested in PC3 cells
S1P4 antagonist – antagonists of human S1P4 receptor; O95977; S1P4-expressing cells, antagonist mode, reporter read-out; inhibition, % at 4.98 µM; 0.26% of 220,000 active; AID 1510; in the data active means inhibition above about 29%;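 further: 0% = wells stimulated with agonist and 100% = vehicle wells without agonist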
S1P4 agonist cf – confirmation of human S1P4 receptor agonists | shares compounds with S1P4 agonist | S1P4 agonist cell-based reporter assay | activation, % at 4.98 µM | 7% of 740 active | AID 1523; in the data active means activation above about 12%;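 further: 0% = vehicle and 100% = full reference agonist response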
S1P1 agonist – activates human S1P1, counter-screen for S1P4 agonists; 4% of 740 active; AID 1563; shares compounds with S1P4 agonist; S1P1 agonist cell-based assay, activation; activation, % at 4.98 µM; in the data active means activation above about 21%;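 further: 0% = vehicle wells and 100% = reference agonist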
Target sequence (P21453 whole entry, looked up): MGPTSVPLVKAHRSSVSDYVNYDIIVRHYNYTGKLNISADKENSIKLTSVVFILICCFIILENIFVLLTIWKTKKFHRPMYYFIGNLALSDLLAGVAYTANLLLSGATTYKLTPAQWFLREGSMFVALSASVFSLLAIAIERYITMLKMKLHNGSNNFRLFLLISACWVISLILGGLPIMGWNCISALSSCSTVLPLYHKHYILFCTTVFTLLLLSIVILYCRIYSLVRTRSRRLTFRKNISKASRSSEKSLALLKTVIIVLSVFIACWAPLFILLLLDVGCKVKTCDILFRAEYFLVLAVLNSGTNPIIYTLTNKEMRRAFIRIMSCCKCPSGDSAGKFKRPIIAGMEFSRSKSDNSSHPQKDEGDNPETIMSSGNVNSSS
Numbers without * were called inactive; i = inactive; . = not tested or not shown. Only some compounds are listed: those with a hit (about 1% of all), similar ones and a draw of the others.

SMILES	TNF necrop inh	zVAD death inh	S1P4 agonist	Hsp70 activator	HSV augment	S1P4 antagonist	S1P4 agonist cf	S1P1 agonist
Cn1c(N)c(C(=O)COC(=O)COc2ccc3ccccc3c2)c(=O)n(C)c1=O	0.5	3.4	2.7	0.0	i	-11.2	.	.
Cc1cccc(NC(=O)CN2C(=O)S/C(=C\c3ccc(O)c([N+](=O)[O-])c3)C2=O)c1	4.3	65.3	-1.1	-0.2	i	-12.7	.	.
Cc1ccc2nc(NC(=O)C3CCN(S(=O)(=O)c4cnc[nH]4)CC3)sc2c1	5.2	.	2.0	-0.5	i	5.5	.	.
Cc1ccc(-n2cnc3cc(NCc4cccs4)ccc32)cc1	-1.2	1.2	0.7	-0.2	i	-16.4	.	.
CC(/C=N/n1c(-c2ccco2)n[nH]c1=S)=C\c1ccco1	0.5	-0.7	1.2	-0.6	i	-16.5	.	.
CCCOc1ccc(/C=N/Nc2ccc(C(=O)O)cc2)c(OCCC)c1	-0.6	3.2	11.7*	0.4	i	13.0	-1.4	-1.7
OC1(c2cccnc2)CCN(Cc2nnnn2Cc2ccccc2)CC1	-1.2	2.7	52.8*	-0.2	.	0.2	-2.0	4.7
O=C(OCc1ccccc1)C1=NNC2C(=O)N(Cc3ccccc3)C(=O)C12 (stereo not drawn)	-0.2	0.1	2.7	-0.3	i	-20.9	.	.
Cc1ccc(CNC(=O)C2CN(S(C)(=O)=O)c3cc(Cl)ccc3O2)cc1 (stereo not drawn)	1.2	-0.1	63.4*	0.5	i	-22.6	-2.3	3.1
COc1ccc(NC(=O)CSc2nnc(Cc3cccs3)n2-c2ccc(C)cc2)cc1	-0.5	-0.4	-2.4	-0.1	i	8.8	.	.
O=S(=O)(c1ccc(-c2cn3ccccc3n2)cc1)N1CCOCC1	8.9	-0.4	67.9*	-0.1	i	-5.6	-1.6	3.0
CC1=NN(c2ccccc2)C(=O)/C1=C\c1cc(C)n(-c2cccnc2)c1C	-1.6	0.3	1.9	.	i	-10.6	.	.
CC(=O)Nc1nn(C)c2nc(C)cc(C)c12	0.3	1.5	27.7*	-0.1	i	1.9	-2.4	0.3
CCOC(=O)c1cnn2c1[nH]c(=O)c1ccccc12	-0.1	-0.4	254.7*	-0.1	i	0.4	-2.6	11.8
CCOC(=O)c1cc2c(=O)n3ccccc3nc2n(CCOC)c1=NC(=O)c1ccncc1	-3.1	-0.3	18.0*	-0.1	i	-14.1	-0.2	-3.4
CC(=O)C(=Cc1ccc(C(=O)O)cc1)C(C)=O	0.0	0.8	2.5	-0.2	i	-11.6	.	.
Cc1ccc(NC(=O)COc2ccc(Br)cc2CO)cc1	1.0	-0.1	1.3	-0.2	i	1.5	.	.
COc1ccc(-c2nnn(CC(=O)N(CCO)C(C(=O)NC3CCCC3)c3ccncc3)n2)cc1 (stereo not drawn)	0.8	3.2	76.1*	-0.2	i	-22.9	-1.8	-4.0
COc1cccc(NC(=O)c2ccccc2-c2ccccc2)c1	0.8	1.0	-1.0	-0.3	i	1.6	.	.
COC(=O)CNc1c(-c2ccccc2)nc2ccc(Br)cn12	-3.2	-0.5	1.4	-0.2	i	7.2	.	.
COc1ccc(S(=O)(=O)Nc2cccc(C(C)=O)c2)cc1Br	-0.7	-0.5	0.6	-0.1	i	-14.3	.	.
COCCNC(=O)c1ccccc1NC(=O)Cc1ccccc1[N+](=O)[O-]	0.7	0.3	234.7*	0.8	i	-0.5	-2.9	-6.8
CCOc1ccccc1-n1c(SCC(=O)Nc2nccs2)nnc1-c1ccoc1C	-0.4	-0.3	19.4*	-0.1	i	4.2	-1.8	4.3
N#Cc1cc2c(=O)n3ccccc3nc2n(-c2ccccc2Cl)c1=O	-6.1	0.0	28.3*	-0.3	i	-52.0	15.6*	29.2*
CCn1c(SCC(=O)c2cc(C)n(CC3CCCO3)c2C)nc2ccccc21 (stereo not drawn)	-5.4	-0.4	-1.0	-0.2	i	5.9	.	.
COc1ccc(C2=NN(C(=O)CN3CCCCC3)C(c3ccc(OC)cc3)C2)cc1 (stereo not drawn)	-2.1	-0.4	-1.4	.	i	18.5	.	.
O=C(NCC(c1ccco1)N1CCN(c2ccccc2F)CC1)OCc1ccccc1 (stereo not drawn)	-0.8	0.5	32.8*	-0.2	i	4.5	-1.7	-6.1
